# From PubChem BioAssay AID1259251 (The Scripps Research Institute Molecular Screening Center, 2017)
# Screen size: about 30,000 compounds; about 580 (1.9%) were called active. For the sample, actives were picked, then their nearest neighbours and some compounds at random. A number with no mark means an inactive call. Cut-off read from the data, not from the text of the source: active = inhibition above about 43%; inactive = the rest.
# Biological target: Serine/threonine-protein kinase ULK1 (Homo sapiens) (UniProt O75385)
# Test: ULK1 kinase inhibitors, primary screen, biochemical, AlphaScreen (AID 1259251);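 note: 0% = median of compound wells and 100% = no enzyme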
# Details: AlphaScreen Atg13 phosphorylation by ULK1, luminescence; at 5.96 µM; active compounds read high
# Chain of Serine/threonine-protein kinase ULK1 (Homo sapiens) (O75385 whole entry, looked up): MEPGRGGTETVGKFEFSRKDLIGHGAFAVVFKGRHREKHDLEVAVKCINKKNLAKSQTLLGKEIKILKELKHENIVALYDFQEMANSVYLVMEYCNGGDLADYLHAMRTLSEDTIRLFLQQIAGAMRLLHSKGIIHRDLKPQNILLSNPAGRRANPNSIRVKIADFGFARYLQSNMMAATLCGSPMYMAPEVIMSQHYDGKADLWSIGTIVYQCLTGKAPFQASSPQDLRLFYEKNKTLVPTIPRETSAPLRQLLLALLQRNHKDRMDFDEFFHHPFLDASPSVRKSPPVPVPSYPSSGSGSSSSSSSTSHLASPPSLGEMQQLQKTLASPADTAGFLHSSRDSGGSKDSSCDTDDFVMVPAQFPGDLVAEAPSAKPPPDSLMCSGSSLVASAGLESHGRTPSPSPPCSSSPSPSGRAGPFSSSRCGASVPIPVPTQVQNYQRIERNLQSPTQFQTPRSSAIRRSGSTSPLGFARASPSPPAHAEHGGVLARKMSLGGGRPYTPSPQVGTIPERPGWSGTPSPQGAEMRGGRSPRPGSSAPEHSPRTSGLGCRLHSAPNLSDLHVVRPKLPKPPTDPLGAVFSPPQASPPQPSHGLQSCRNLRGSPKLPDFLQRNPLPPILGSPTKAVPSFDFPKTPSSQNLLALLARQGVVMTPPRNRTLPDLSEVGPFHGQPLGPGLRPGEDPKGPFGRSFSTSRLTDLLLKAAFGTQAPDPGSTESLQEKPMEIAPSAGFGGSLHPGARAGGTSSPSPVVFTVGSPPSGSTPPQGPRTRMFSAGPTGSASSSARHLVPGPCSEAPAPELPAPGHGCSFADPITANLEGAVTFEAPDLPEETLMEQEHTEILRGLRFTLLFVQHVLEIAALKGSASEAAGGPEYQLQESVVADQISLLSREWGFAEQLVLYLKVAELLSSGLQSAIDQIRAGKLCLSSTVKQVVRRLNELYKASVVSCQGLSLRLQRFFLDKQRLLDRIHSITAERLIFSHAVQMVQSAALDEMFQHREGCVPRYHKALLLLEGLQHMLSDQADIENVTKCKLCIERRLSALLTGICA
row,SMILES,inhibition
1,CCCNc1nc(-c2cccc(C(C)=O)c2)nc2c1ncn2-c1ccccc1,-6.8%
2,CC(=O)c1cccc(-c2nc3ncnc(NCc4nc5ccccc5[nH]4)c3[nH]2)c1,-5.39%
3,O=C(CNS(=O)(=O)c1ccc(Cl)cc1)OCC(=O)c1ccccc1,14.9%
4,COc1cc(CNC(=O)c2cnc3cc(-c4cn[nH]c4)ccn23)cc(OC)c1,-6.5%
5,O=C(NCc1cccnc1)c1ccnc(NCc2cccnc2)c1,8.32%
6,Cc1nc(C)n(-c2ccc(Nc3ncc4ccc(-c5cnn(C)c5)cc4n3)cc2)n1,75.2% (active)
7,Cc1cc(NC2CC2)nc(N2CCCC2CO)n1 (stereo not given),-3.85%
8,O=C(NC1CCN(Cc2ccccc2)CC1)c1cc(Cl)nc2ccccc12,2.89%
9,COc1cccc(C(=O)Nc2nc3ccc(-c4ccncc4)cc3s2)c1,14.9%
10,CN(C)c1cccc(Nc2nccc(NCc3ccccc3)n2)c1,1.8%
11,CCCNC(=O)Cc1cn(-c2ccc(Nc3ccc(-n4ccnc4)cc3)nn2)c2ccccc12,0.04%
12,O=C(NCc1nc2ccccc2[nH]1)c1csc(Nc2cnccn2)n1,46.6% (active)
13,Fc1cc(-c2nc(Nc3ccc(CN4CCOCC4)cc3)ncc2F)cc(N2CCOCC2)c1,13.5%
14,CCN(CC)C(=O)C1CCCN(c2cc(Nc3ccccc3)nc(N)n2)C1 (stereo not given),13.1%
15,CN(C)c1cccc(Nc2nc3ccc(C(=O)Nc4ccc(N5CCOCC5)cc4)cc3s2)c1,24.1%
16,COc1ccc(C2=NC(C)(C)NC(c3ccccc3O)C2)cc1 (stereo not given),22.6%
17,CNC(=O)c1ccccc1Nc1cc(Nc2ccc(N3CCOCC3)cc2OC)ncc1F,16.4%
18,CC(C)(C)c1nc(-c2cccc(NS(=O)(=O)c3c(F)cccc3F)c2F)c(-c2ccnc(N)n2)s1,66.2% (active)
19,CC(C)n1cnc2c(NCc3ccccc3)nc(NC3CCC(O)CC3)nc21 (stereo not given),0.05%
20,c1ccc(-n2cnc(-c3ccnc(Nc4ccc(N5CCOCC5)cc4)c3)n2)cc1,-3.17%
21,CN1CCN(c2ncn(-c3ccc(Nc4nccc(-c5ccc(NS(C)(=O)=O)cc5)n4)cc3)n2)CC1,63.3% (active)
22,CN1CCc2nc(NC(=O)c3ccc(Cl)cc3Cl)sc2C1,-7.21%

row,SMILES,inhibition
1,O=C(Nc1ccc2[nH]ncc2c1)C1CCN(C(=O)[C@@H](O)c2ccccc2Cl)CC1,2.37%
2,O=C(NC1CC1)c1cccc(Nc2cccnc2)n1,-1.02%
3,Cn1cc(-c2cc(Nc3ccc(N4CCOCC4)cn3)ncc2Cl)cn1,53.2% (active)
4,O=C(NCCCN1CCCC1=O)c1cnc(-c2ccccc2)s1,0.58%
5,CCN(CC)CCNC(=O)c1ccc(Nc2cc(Nc3ccccc3C(=O)NC)c(C(F)(F)F)cn2)nc1,92.4% (active)
6,CCN(C(=O)c1ccc(Br)cc1)c1ccccc1,2.64%
7,CCN(CC)CCOc1ccc(Nc2cc(Nc3ccccc3C(=O)NC)c(C(F)(F)F)cn2)c(OC)c1,91.6% (active)
8,c1ccc(CN2CCC(Nc3nc(-c4ccccc4)nc4c3ncn4C3CCCCC3)CC2)cc1,-30.6%
9,CC(=O)Nc1ccc(Nc2ncnc3c2nc(-c2cccc(N)c2)n3C(C)C)cc1,-4.82%
10,CNC(=O)c1ccccc1Nc1cc(NC(=O)C2(c3ccccc3)CC2)ncc1C(F)(F)F,-23.5%
11,Cc1ccc(-c2ncn(-c3ccc(Nc4ncc(F)c(-c5cccc(N6CCOCC6)c5)n4)cc3)n2)cn1,-16.4%
12,COc1ccc2c(c1)CC(C(=O)Nc1nc3ccc(-c4cn[nH]c4C)cc3s1)CO2 (stereo not given),-7.18%
13,COc1ccc(CCNc2cc(NC3CCN(Cc4ccccc4)CC3)ncn2)cc1,-6.44%
14,CC(=O)Nc1ccc(Nc2cc(Nc3ccccn3)nc(N)n2)cc1,-21.9%
15,CC(=O)c1cccc(-c2nc3c(Nc4ccc(N5CCOCC5)cc4)ncnc3n2C(C)C)c1,67.5% (active)
16,c1coc(-c2ccc3cnc(Nc4ccc(-n5cnc(N6CCOCC6)n5)cc4)nc3c2)n1,3.23%
17,O=C(NCCc1ccc(O)cc1)c1csc(Nc2ccc(N3CCOCC3)cc2)n1,13.3%
18,CC[C@H]1OC(=O)[C@H](C)C(=O)[C@H](C)[C@@H](O[C@@H]2O[C@H](C)C[C@H](N(C)C)[C@H]2O)[C@](C)(OC)C[C@@H](C)C(=O)[C@H](C)[C@@H]2N(CCCCn3cnc(-c4cccnc4)c3)C(=O)OC21C (stereo not given in full),-2.96%
19,O=C1CCCN1CCn1cnc2c(NCc3cccc(C(F)(F)F)c3)nc(Nc3nccc4ccccc34)nc21,-5.58%
20,CC(C)c1nc2ccc(-c3cn[nH]c3)cc2c(=O)[nH]1,69% (active)
21,COc1ccc(-n2cc(-c3ccccc3[N+](=O)[O-])cn2)cc1,-17.3%
22,CCOc1ccccc1C1/C(=C(\O)c2ccc(OC)cc2C)C(=O)C(=O)N1CCN(C)C (stereo not given),-3.39%

row,SMILES,inhibition
1,COc1cc(Nc2nc(Nc3cc(OC)c(OC)c(OC)c3)c3[nH]cnc3n2)cc(OC)c1OC,16.2%
2,COc1nc(Nc2ccccc2)nc(-c2ccc(C(=O)NC3CC3)cc2)n1,22.8%
3,CC(C)N(CCNC(=O)C1CCN(c2ccc(Nc3ccccc3)nn2)CC1)C(C)C,0.63%
4,CCN(CC)CCNC(=O)c1cc(S(C)(=O)=O)ccc1OC,13%
5,c1ccc(Nc2nccc(Nc3ccc(N4CCOCC4)cc3)n2)cc1,4.53%
6,O=C(Nc1ccccc1)c1ccc2nc(NCCN3CCOCC3)sc2c1,2.47%
7,Cc1cnc(CNc2cc(-c3ccccc3F)nc(C)n2)nc1,3.69%
8,Cc1ccc(C)c(NS(=O)(=O)c2ccc3c(c2)OCCCO3)c1,0.58%
9,CCOC(=O)c1cc[n+](CC(=O)c2ccc(NC(=O)c3ccccc3)cc2)cc1,3.76%
10,Cn1c(Nc2nc3ccc(C(=O)NCCO)cc3s2)nc2ccccc21,20.6%
11,c1ccc(CN2CCC(Nc3nc(NCCOc4ccccc4)c4[nH]cnc4n3)CC2)cc1,-28%
12,COc1cc(Nc2nc(NCc3cccc(C(F)(F)F)c3)c3ncn(C4CCCCC4)c3n2)cc(OC)c1OC,-5.25%
13,COc1cccc(Nc2nccc(-c3ccc4c(=O)n(C5CC5)c(C)nc4c3)n2)c1,21.2%
14,O=C(Nc1ccc2[nH]ncc2c1)c1ccnc(OC2CCN(Cc3ccccc3)CC2)c1,-8.14%
15,Oc1c(Cl)cc(Cl)c(Cl)c1Cc1c(O)c(Cl)cc(Cl)c1Cl,75.9% (active)
16,CNC(=O)c1ccccc1Nc1cc(NC(=O)C(F)(F)c2ccccc2)ncc1C(F)(F)F,61.2% (active)
17,CC(C)(C)NC(=O)N1CCCN(c2ccc(S(C)(=O)=O)cc2)CC1,6.31%
18,O=C(NCCO)c1cc(Nc2ccc3[nH]ncc3c2)ccn1,-10.8%
19,Nc1nc(Nc2cnccn2)cc(NC2CCN(Cc3ccccc3)CC2)n1,-0.08%
20,Cc1cc(NCc2ccccc2)nc(N2CCN(Cc3ccc4c(c3)OCO4)CC2)n1,-4.09%
21,Cn1nccc1Nc1cc(Nc2ccc(N3CCOCC3)cc2)ncn1,17.2%
22,Cc1ncc2c(NCCCN3CCOCC3)nc3ccccc3n12,12.3%

row,SMILES,inhibition
1,CC(C)n1c(N2CCOCC2)nc2c(NCc3ccccc3)ncnc21,-2.96%
2,CC(C)n1c(-c2ccc(C(N)=O)cc2)nc2c(NCCN3CCOCC3)ncnc21,-4.64%
3,COc1ccc(CCNc2cc(-c3csc4ccccc34)ncn2)cc1,-12%
4,C[C@@H](CN)Oc1ncccc1C(=O)Nc1ccc2[nH]ncc2c1,0.92%
5,O=C1CCCN1CCCNc1nc(Nc2cnccn2)nc2nc[nH]c12,-13.6%
6,O=C(NCCc1cccnc1)c1ccc2c(c1)CC(c1nc3ccc(-c4cn[nH]c4)cc3c(=O)[nH]1)CO2 (stereo not given),1.53%
7,CNC(=O)c1cc(F)ccc1Nc1cc(Nc2ccc(NC(C)=O)cn2)ncc1C(F)(F)F,89% (active)
8,CCCN1CCc2c(sc(N)c2C(=O)OC)C1,7.44%
9,c1cc2c(cc1CNc1nc(Nc3ccc(N4CCOCC4)cc3)c3ncn(C4CCCCC4)c3n1)OCO2,56.2% (active)
10,O=C(NCc1cccc(NC(=O)C2CC2)c1)Nc1ccc(-c2cn[nH]c2)cc1,6.93%
11,Cc1c[nH]c2ncnc(-c3ccc4c(C(=O)Nc5cccc(C(=O)NC(C)C)c5)n(CC5CC5)nc4c3)c12,50.2% (active)
12,Fc1ccc(CNc2ncc3ccc(-c4cn[nH]c4)cc3c2Cl)cc1,70.6% (active)
13,Cc1cnc(-c2ccc(N3CCOCC3)nc2)nc1NCCN1CCOCC1,2.67%
14,COc1ccc(CCNc2nc(-c3ccc(N4CCOCC4)nc3)ncc2C)cc1,-5.93%
15,Cn1c(Nc2nc(NC3CC3)c3ncn(C4CCCCC4)c3n2)nc2ccccc21,36.9%
16,O=C(Nc1ccc2[nH]ncc2c1)[C@H]1C[C@@H](O)CN1C(=O)Cc1ccc(Br)cc1,5.77%
17,COC(c1ccccc1)(c1ccccc1)C(Oc1nc(C)cc(C)n1)C(=O)O (stereo not given),5.25%
18,CCCNC(=O)c1ccc2nc(-c3c(C)nn(C)c3C)sc2c1,1.04%
19,O=C(Nc1ccc(-c2cn[nH]c2)cc1)C1CCc2ccccc2O1 (stereo not given),12.4%
